# Screening results from PubChem BioAssay.
# D1 agonist: agonists of human D1 dopamine receptor; activation, % at 2 µM; 360,000 compounds, 1% hits; HEK293 T-REx D1 cells, calcium flux, agonist mode; P21728; also: 0% is about no effect
# Target sequence (P21728 whole entry, looked up): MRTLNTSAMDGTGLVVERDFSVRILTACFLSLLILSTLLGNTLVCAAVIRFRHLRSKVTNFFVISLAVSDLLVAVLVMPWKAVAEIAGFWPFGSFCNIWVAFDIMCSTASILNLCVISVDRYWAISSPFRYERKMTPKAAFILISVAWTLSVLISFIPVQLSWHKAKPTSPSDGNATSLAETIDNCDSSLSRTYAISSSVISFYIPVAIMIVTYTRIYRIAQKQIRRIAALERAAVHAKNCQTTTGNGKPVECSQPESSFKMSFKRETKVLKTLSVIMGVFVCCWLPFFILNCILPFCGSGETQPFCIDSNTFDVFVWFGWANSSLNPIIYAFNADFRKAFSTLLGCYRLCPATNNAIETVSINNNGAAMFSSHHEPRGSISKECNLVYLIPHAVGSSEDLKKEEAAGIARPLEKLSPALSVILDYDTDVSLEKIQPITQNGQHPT
#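 Tetracycline-induced HEK293 TREx D1 cells, force-coupled to calcium signalling, were dye-loaded with a no-wash calcium kit. Compound was pin-added after a 10 s baseline. Fluorescence was read kinetically at 1 cycle/s for 180 s, with calcium rises flagged as agonism.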
# TRHR agonist: TRH receptor (human) agonism | P34981 | TRHR cells, calcium flux fluo-8, FDSS agonist mode | activation, % at 2 µM | 360,000 compounds, 0.18% hits; also: 0% is about no effect
#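 TRHR-expressing cells loaded with fluo-8 calcium dye; 23 nL library compound pin-transferred, kinetic FDSS fluorescence (Ex 480/Em 530) recorded about 180 s for agonist-induced calcium release, before a 10 nM TRH EC20 addition for potentiator mode.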
# TRHR PAM: allosteric enhancers of human TRH receptor. enhancement, % at 2 µM. AID 493056. P34981. 360,000 compounds, 0.66% hits. TRHR cells, fluo-8 calcium fluorescence, EC20 TRH enhancement; in the data active = enhancement above about 30%; also: 0% is about no effect
#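 TRHR-expressing cells loaded with fluo-8 calcium dye were read kinetically (ex 480/em 530) during compound addition, then stimulated with an EC20 of TRH (10 nM final). Enhancement of the Gq-mediated intracellular calcium response was scored.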
# D1 antagonist: human D1 dopamine receptor antagonism. HEK293 TREx D1 cells, calcium flux, dopamine EC80; active compounds read low. activity change, negative = inhibition, % at 10 µM. P21728. 360,000 compounds, 3.2% hits; in the data active = activity change below about -30%; also: % is scaled to controls: 0 for no effect and ±100 for the full control effect
#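 Antagonism measured as reduced calcium response to an EC80 dopamine addition following 180 s compound pre-read; cells were inducible HEK293 Trex D1 plated overnight at 30 C, read kinetically at 1 cycle/sec.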
# D1 PAM: human D1 dopamine receptor positive modulation; P21728; HEK293 TREx D1 cells, calcium flux, dopamine EC20 potentiation; potentiation, % at 10 µM; 360,000 compounds, 0.036% hits; in the data active = potentiation above about 30%; also: 0% is about no effect
# The depositor's hits bear a star; ! = not active in a repeat. Rows were chosen to be rich in hits. Some 4.7% of all compounds tested hit in one or more screens of this group. Rule as the data show it, unless noted: active = activation above about 30%; inactive = the rest.
SMILES,D1 agonist,TRHR agonist,TRHR PAM,D1 antagonist,D1 PAM
CC(=O)N1CCc2c(sc3c2c(=O)n(-c2ccc(C)cc2)c(=O)n3Cc2c(F)cccc2Cl)C1,2,1,-2,10,-2
CC(OC(=O)CCCN=C1NS(=O)(=O)c2ccccc21)C(=O)Nc1ccccc1F (stereo unspecified),3,0,0,-39*,-12
Cc1ccc(-c2nnc(Nc3ccc4c(c3)OCO4)c3ccccc23)cc1S(=O)(=O)NCCO,1,0,16,-34*,-6
Cc1ccc(Cn2c(CN3CCC(C(=O)NCC(C)c4ccccc4)CC3)cc3ccccc32)cc1 (stereo unspecified),3,0,-1,-6,-5
COc1cccc(NC(=O)CN(C)CC(=O)c2c(C)[nH]c3ccccc23)c1,15,1,7,4,-5
COc1ccc(N2CCN(C(=O)C3(S(=O)(=O)c4ccc(C)cc4)CC3)CC2)cc1,3,0,2,-58*,-3
CNc1oc(/C=C/c2cc(OC)c(OC)c(OC)c2)nc1C#N,0,-4,-6,5,-2
O=C1COc2ccc(C(=O)COC(=O)CCSc3ccc(Cl)cc3)cc2N1,1,0,5,-1,0
O=C(NCc1ccccc1)C(c1cccnc1)N(C(=O)c1ccccn1)c1ccc(F)cc1 (stereo unspecified),2,0,-3,29,-3
CN(CC(=O)Nc1ccc(Cl)c(C(F)(F)F)c1)C(=O)C1CCC1,6,0,-5,1,-12
CCCN(C(=O)C(=O)Nc1ccc2nc3n(c(=O)c2c1)CCCCC3)c1ccc(OCC)cc1,7,-2,4,-19,3
COc1cccc(CNC(=O)C2CCN(C(=O)c3cnn(-c4ccccc4)c3-n3cccc3)CC2)c1,-2,-1,0,-5,-3
Cc1cc(N2CCN(C)CC2)nc2ccc(NC(=O)Nc3cccc(Cl)c3)cc12,16,2,-15,-13,-8
Cc1cccc(N2CCN(C(=O)CCn3c(=O)[nH]c4ccsc4c3=O)CC2C)c1 (stereo unspecified),-4,-2,32*,-13,-6
COc1ccc(C2=CC(=O)N(Nc3ccccc3)C2=O)cc1,5,2,2,19,-5
CCc1ccc2c(CN(C)Cc3ccccc3OC)cc(=O)oc2c1,3,-1,0,-31*,-6
CNC(=O)c1c(NC(=O)c2ccc(S(=O)(=O)N3CCCC3)cc2)sc2c1CCN(C(C)C)C2,89*,47*,3,4,-1
CCC(C)NC(=O)Cn1nc(C(F)(F)F)c2c1CCCC2 (stereo unspecified),-1,0,0,-38*,-9
CC(=O)c1c(C)n(CC(=O)NCc2ccco2)c2ccccc12,1,0,35*,9,-4
O=[N+]([O-])c1cc(S(=O)(=O)Nc2cccc(C(F)(F)F)c2)ccc1-n1nnc2ccccc21,15,0,-4,-15,-7
Cc1cc(C)cc(NC(=O)N2CCN3CCCCC3C2)c1 (stereo unspecified),2,0,0,-10,-2
Cc1ccc(C(=O)Nc2ccc(N3CCN(S(C)(=O)=O)CC3)cc2)cc1C,3,0,-4,14,6
COc1ccc(CNC(=O)CSc2ncc3c(n2)-c2cc(Cl)ccc2N(Cc2ccccc2)S3(=O)=O)cc1,6,0,4,-43*,-8
CCOC(=O)c1ccc2c(c1)N(Cc1cccc(C(F)(F)F)c1)C(=O)c1ccccc1S2(=O)=O,9,0,3,-51*,-1
Cc1oc(-c2cc(F)cc(F)c2)nc1CN1CCSCC1,3,1,24,-26,-4
Oc1ccc(N=Nc2ccc3c(c2)OCCO3)c2ncccc12,41*,-1,-6,2,8
Cc1ccc(S(=O)(=O)N2CCC(c3ccncc3)CC2)c(C)c1,15,0,-2,-34*,-2
Nc1nonc1C(=O)N/N=C/c1cc(Br)ccc1O,63*,45*,11,-3,-4
Cc1cc(C)c2sc(N(CCCN(C)C)C(=O)CN3C(=O)c4ccccc4C3=O)nc2c1,42*,3,0,-6,-6
COc1ccc(-c2cc(OC(=O)c3cccc(C)c3)c3c(C)oc(C)c3c(=O)c2)cc1,10,-1,8,21,-3
